Screening data deposited in PubChem by Sanford-Burnham Center for Chemical Genomics.
Hits are enriched below; roughly 2.6% of the tested compounds scored in any of these assays.
PABP1 MLLE inh – blocks PAM2 peptide binding to the PABP1 MLLE domain. P11940. GST-MLLE / FITC-PAM2 fluorescence polarization. inhibition, % at 20 µM. actives 0.36% (n = 360,000); in the data active = inhibition above about 35%, passing the limit was not always enough;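 also: plate controls were DMSO wells with GST-MLLE for no effect and wells lacking GST-MLLE protein for full effect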
A3G deaminase – inhibitors of human APOBEC3G DNA deaminase. recombinant A3G, ssDNA deamination FAM/TAMRA fluorescence. inhibition, % at 20 µM. actives 0.28% (n = 330,000);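 active = inhibition of at least 40% at 20 µM, with no more than 30% in the related APOBEC3A deaminase screen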;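 also: plate controls were DMSO wells with A3G for no effect and wells lacking A3G enzyme for full effect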
Target sequence (Q9HC16 whole entry, looked up): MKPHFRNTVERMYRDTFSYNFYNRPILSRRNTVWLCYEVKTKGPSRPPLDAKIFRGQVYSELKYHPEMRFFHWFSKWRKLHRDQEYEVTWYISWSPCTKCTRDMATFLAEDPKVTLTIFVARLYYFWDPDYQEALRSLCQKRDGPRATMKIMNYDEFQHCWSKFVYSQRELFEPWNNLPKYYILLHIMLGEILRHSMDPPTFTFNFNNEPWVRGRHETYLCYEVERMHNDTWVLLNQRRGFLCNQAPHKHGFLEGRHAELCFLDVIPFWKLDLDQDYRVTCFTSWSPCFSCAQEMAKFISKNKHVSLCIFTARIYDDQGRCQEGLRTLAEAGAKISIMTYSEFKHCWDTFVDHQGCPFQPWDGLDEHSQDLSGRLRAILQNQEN
eIF4H inh – inhibitors of RNA binding by human eIF4H. Q15056. eIF4H fluorescence polarization binding assay. inhibition, % at 35 µM. actives 0.94% (n = 290,000);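 also: calls also rest on retests at 20 µM and on dose response follow-up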
PHOSPHO1 inh – PHOSPHO1 (human) inhibition; recombinant PHOSPHO1, absorbance phosphatase assay; inhibition, % at 13.3 µM; actives 1.1% (n = 290,000); Q8TCT1; AID 1565; in the data active = inhibition above about 60%
A3A deaminase – blocks human APOBEC3A ssDNA deamination. P31941. inhibition, % at 20 µM. actives 0.41% (n = 330,000). recombinant A3A, FAM/TAMRA ssDNA deamination fluorescence;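 active = at least 40% inhibition at 20 µM here, with at most 30% in a related deaminase screen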;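 also: plate controls were A3A with DMSO for no effect and wells lacking A3A enzyme for full effect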
PABP FP inh – PABP-poly(A) binding inhibition; calls only at 35 µM; actives 1% (n = 290,000); AID 2014; PABP-poly(A) RNA binding, fluorescence polarization; P11940;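 also: calls also rest on retests at 20 µM and on dose response follow-up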
Active calls of the source: *; i = inactive; ? = inconclusive; . = no result shown; + = active, no number. Unless noted, no rule for the calls is given here.

SMILES	PABP1 MLLE inh	A3G deaminase	eIF4H inh	PHOSPHO1 inh	A3A deaminase	PABP FP inh
O=C(NC(=S)Nc1ccc(CN2CCCCC2)cc1)c1ccco1	36*	0	-8	37	-2	i
Cc1cccc(C(=O)OCN2C(=O)c3ccccc3C2=O)c1[N+](=O)[O-]	7	-4	-7	23	-2	i
CC1(C)N=C(SCC(=O)Nc2ccccc2)C(c2ccc(Cl)cc2)=N1	44*	-1	-4	33	-1	i
Cc1cccc(N=C2NC(=O)/C(=C/c3cccn3C)S2)c1C	-62	-5	6	0	-1	i
O=C(NC1CCCCC1)C(c1ccncc1)N(C(=O)c1csnn1)c1ccccc1 (stereo unspecified)	-15	-2	-3	-6	-2	i
O=C(NC(=S)Nc1cccnc1)c1cccc(Cl)c1	43*	.	.	.	.	.
CN(C)c1cc2c3ccccc3n(C)c2cc1N	64*	.	.	.	.	.
Oc1ccc2ccccc2c1C1Nc2cccc3cccc(c23)N1	-10	-2	77*	10	-1	+
O=C(/C=C/c1ccc(Cl)cc1Cl)OCC(=O)N1CCCC1	-7	-3	.	.	1	.
N#Cc1c(C(F)(F)F)cc(-c2ccccc2)nc1SCC(=O)Nc1sc2c(c1C#N)CCC2	0	0	72	22	4	+
Cc1ccc(S(=O)(=O)NCC(=O)NCC2COc3ccccc3O2)cc1C (stereo unspecified)	5	2	.	.	0	.
COc1ccc(/C=N/n2c(-c3ccc(C)cc3)n[nH]c2=S)cc1OC	-41	32	4	12	-1	i
C=CCOC(=O)C(C#N)c1nc2ccccc2nc1N1CCN(Cc2ccccc2)CC1 (stereo unspecified)	0	-6	57*	-34	-5	+
COc1ccc(C(=O)Nc2ccc3nc4n(c(=O)c3c2)CCCC4)cc1[N+](=O)[O-]	.	-6	-2	-12	-3	+
CCN(CC)S(=O)(=O)c1cc(NC(=O)COC(=O)CCC(=O)c2cccs2)ccc1C	-7	-3	-4	7	0	i
Cn1cnc([N+](=O)[O-])c1Sc1ncccc1N	24	-10	6	102*	-2	i
CCC(C)(C)C1CCC(=NNC(=S)Nc2ccccc2)CC1 (stereo unspecified)	25	-4	-8	-1	2	i
CCCc1nc2ccc(Cl)cn2c1Cc1ccsc1	44*	.	.	.	.	.
Cc1cccc(NC(=O)CSc2ccc(-c3ccco3)nn2)c1C	13	4	78*	-3	2	+
COc1ccc(C(=O)c2coc(-c3ccccc3C(=O)O)c2C(=O)O)cc1	17	0	1	-3	0	i
Cc1c(N2C(=O)c3ccc4c5c(ccc(c35)C2=O)CC4)c(=O)n(-c2ccccc2)n1C	3	38	93*	78*	8	+
COc1ccc(CCNc2nc(-c3sc(C)nc3C)cs2)cc1OC	-1	0	11	80*	0	i
Cc1ccccc1C(=O)NNC(=S)NC(=O)c1ccc(Cl)cc1Cl	10	-6	10	100*	-3	i
COCCN(C(=O)CSc1ccc2c(c1)OCCO2)c1c(N)n(CC(C)C)c(=O)[nH]c1=O	42*	-11	.	.	-3	.
S=c1nc(-c2ccccc2)n(Cc2cccnc2)c2c1CCCC2	.	-5	-2	12	-7	i
SMILES	PABP1 MLLE inh	A3G deaminase	eIF4H inh	PHOSPHO1 inh	A3A deaminase	PABP FP inh
NC(N)=N/N=C/c1ccc(OS(=O)(=O)c2ccccc2)cc1	-14	-8	+	32	-3	i
CCN1CCN(c2ccc(S(=O)(=O)N3CCOCC3)cc2NC(=O)CC(C)C)CC1	11	2	.	.	3	.
Oc1ccc(C=Nc2ccc(N3CCOCC3)cc2)c(O)c1	-35	2	-2	-21	5	i
CCC(/C=C1\Sc2ccc(OC)cc2N1CC)=C\c1sc2ccc(OC)cc2[n+]1CCCS(=O)(=O)[O-]	10	-3	-6	-38	2	i
COc1cc2[nH]c(=S)nc(NCCC(C)C)c2cc1OC	-82	-9	-5	-103	0	i
O=P(O)(c1ccccc1)c1ccccc1O	7	-3	-7	-2	-4	i
O=c1c2ccccc2sn1-c1cc(S(=O)(=O)N2CCOCC2)ccc1N1CCCC1	27	36	11	41	1	i
C[C@@H]1COC(=O)[C@@H](CC(=O)OC(C)(C)C)C/C=C\C[C@H](CC(=O)N(CCO)Cc2ccccc2)C(=O)N1	6	-8	.	.	-5	.
C=CCOc1ccc(C2OC34CCCCC3C(C#N)(C#N)C2(C#N)C(=N)O4)cc1 (stereo unspecified)	81	-3	84*	10	-1	+
CCOc1cccc(C(=O)Nc2ccc3ccccc3c2)c1	20	3	-13	14	3	i
CSc1nc(N)nc2c1ncn2CC(=O)N[C@H](C)c1cccc2ccccc12	0	-2	.	.	-2	.
COc1ccc(NC(=O)Nc2nc3c(s2)CCCC3)cc1	0	-1	80*	-9	1	+
COc1ccc(C(=O)NCC2(c3ccc(OC)c(OC)c3)CCCC2)cc1OC	5	.	.	.	.	.
COc1ccc(CCn2c(O)cc3nn(-c4nc5ccccc5s4)c(=O)c-3c2C)cc1	-57	13	68*	36	8	+
O=C(NC1CCCCCC1)C(=S)NCc1ccccc1	24	5	-2	-30	-2	i
COC(=O)/C=C(\C)N=Nc1c(O)[nH]c2ccccc12	3	-7	8.6*	20	-2	+
CCOC(=O)C1=C(CSc2nc(CC)c(C)cc2C#N)OC(N)=C(C#N)C1c1ccccc1 (stereo unspecified)	18	-12	13	89*	-11	i
COC(=O)CSC1=C(C#N)C(c2ccc3c(c2)OCO3)C2=C(CCCC2=O)N1 (stereo unspecified)	-20	-4	0	66*	2	i
Cc1cccc(-c2nnc(NC(=O)c3ccco3)s2)c1	9	2	9	5	1	i
Cc1cc(OC(C)C(=O)N2CCN(c3ccc(F)cc3)CC2)c2c(C)cc(=O)oc2c1 (stereo unspecified)	1	-8	-5	48	-3	i
CS(=O)(=O)c1ccc(-c2cn3cc(C(=O)O)ccc3n2)cc1	1	1	3	61*	4	i
Cc1ccc2cc(C)c3nnc(SCC(=O)c4cccs4)n3c2c1C	4	-1	96*	-13	3	+
CC(C)Cc1ccc(-c2cc3nc(NCCOc4ccccc4)ccn3n2)cc1	-18	.	.	.	.	.
